In PubChem BioAssay (Tox21) one finds Potency, viability change, negative = cytotoxic and activity change, negative = cytotoxicity data, which are given here for 36 compounds.

Structures are written as SMILES. Results filed as inconclusive are left out. Entries that show only a call come without a potency. A number with no mark means an inactive call. Activity calls are given as the source filed them. The call rests on the fitted dose curve; in most records, active means well fitted cell-killing curve with a large enough effect in the repeat runs; inconclusive means weak or mixed curves, or effect the other way; inactive means flat fitted curve, though single readings scatter.
Further: nearly all actives have a fitted effect of over 45% in size.

One assay is described as follows: qHTS assay to identify small molecule agonists of the constitutive androstane receptor (CAR) signaling pathway - cell viability counter screen (AID 1224836). Particulars: HepG2-CYP2B6-hCAR viability, CellTiter-Fluor, 23 h, PK11195 added to every well; series mostly up to 92.4 µM. A digest of the protocol:
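HepG2 cells stably carrying hCAR and a CYP2B6-2.2kb reporter were plated 4 h, then given compounds at 15 concentrations plus PK11195 (final 0.75 uM). After 23 h at 37 C, viability was read by CellTiter-Fluor fluorescence.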
On the technique in general: Quantitative high-throughput screening tests each substance at several concentrations.
As to `O=C(OCC1(COC(=O)c2cccnc2)CCCC(COC(=O)c2cccnc2)(COC(=O)c2cccnc2)C1O)c1cccnc1`, the Potency result is “inactive”.

Regarding `BrCc1cccc(Oc2ccccc2)c1`, the Potency result was “inactive”.

For the compound `CCOc1cc([N+](=O)[O-])c(OCC)cc1N1CCOCC1`, the Potency result was “inactive”.

As for `Cc1ccccc1C(=O)Nc1ccc(C(=O)N2CCCC(N(C)C)c3ccccc32)cc1` (stereo unspecified), the Potency entry is “inactive”.

Consider `CCCCCCOc1ccccc1C(N)=O`, for which the Potency result is “inactive”.

Consider `CC(C)=CCOC(=O)c1ccccc1`, for which the Potency entry is “inactive”.

Take `CCOCCOC(=O)/C=C/c1ccc(OC)cc1`: the Potency entry is “inactive”.

`COCCOC(=O)C1=C(C)NC(C)=C(C(=O)OC(C)C)C1c1cccc([N+](=O)[O-])c1` (stereo unspecified): the Potency entry was “inactive”.

Turning to `Nc1ccc2cc(S(=O)(=O)O)cc(O)c2c1`, the Potency entry is “inactive”.

Consider `O=C(Nc1ccc(Cl)c(Cl)c1)C1CC1`, for which the Potency result was “inactive”.

For the compound `Nc1cccc(O)c1`, the Potency result was “inactive”.

In the case of `COc1cc(N)ccc1C`, the Potency result is “inactive”.

As to `O=C(OCC(O)CO)c1ccccc1Nc1ccnc2c(C(F)(F)F)cccc12` (stereo unspecified), the Potency result is “inactive”.

On to `C[C@@H]1O[C@@H](O[C@@H]2[C@@H](O)[C@H](OCCc3ccc(O)c(O)c3)O[C@H](CO[C@@H]3O[C@H](CO)[C@@H](O)[C@H](O)[C@H]3O)[C@H]2OC(=O)/C=C/c2ccc(O)c(O)c2)[C@H](O)[C@H](O)[C@H]1O`, for which the Potency entry is “inactive”.

`N[C@@H](CCC(=O)N[C@@H](CS)C(=O)NCC(=O)O)C(=O)O`: the viability change, negative = cytotoxic is 2.39% [at 19 µM].

As to `CC(C)NCC(O)COc1cccc2[nH]ccc12` (stereo unspecified), the Potency entry was “inactive”.

On to `O=P(O)(O)OP(=O)(O)O`, for which the Potency entry was “inactive”.

For `CC(CN)CC(C)(C)CCN` (stereo unspecified), the Potency result is “inactive”.

For the compound `O=C1c2cccc3c2[C@H](CCC3)CN1[C@@H]1CN2CCC1CC2`, the Potency entry is “inactive”.

With `CCCCOC(=O)c1ccccc1`, the Potency result was “inactive”.

With `CC(=O)Nc1cccc(C)c1`, the Potency entry is “inactive”.

Regarding `CC(N)C(=O)OC(C)(C)Cc1ccc(Cl)cc1` (stereo unspecified), the Potency entry was “inactive”.

For the compound `CC1=C(C(=O)O)N2C(=O)[C@@H](NC(=O)[C@H](N)c3ccc(O)cc3)[C@H]2SC1`, the Potency result is “inactive”.

Turning to `CC(COC(C)(C)C)OCCCO` (stereo unspecified), the Potency result was “inactive”.

Regarding `CC1(CO)CN(c2ccccc2)NC1=O` (stereo unspecified), the Potency entry was “inactive”.

In the case of `OC[C@H](Cc1cccc(O)c1)[C@H](CO)Cc1cccc(O)c1`, the Potency result is “inactive”.

`c1ccc2c(c1)ccc1c3ccccc3ccc21`: the Potency entry is “inactive”.

Take `O=S(=O)(O)c1cc(O)c2ccc(Nc3ccccc3)cc2c1`: the Potency entry is “inactive”.

For the compound `COc1ccc(-c2cc(=O)c3c(O)cc(O[C@@H]4O[C@H](CO[C@@H]5O[C@@H](C)[C@H](O)[C@@H](O)[C@H]5O)[C@@H](O)[C@H](O)[C@H]4O)cc3o2)cc1O`, the Potency entry is “inactive”.

For the compound `CC(C)C(=O)OCCc1ccccc1`, the Potency result was “inactive”.

As to `C#CC(C)N(C)C(=O)Nc1ccc(Cl)cc1` (stereo unspecified), the Potency result was “inactive”.

For `CCOC(=O)c1ccc(OC(=O)CCCCCN=C(N)N)cc1`, the Potency entry is “inactive”.

For `Cc1ccc2ccc(Cl)cc2n1`, the Potency result is “inactive”.

As to `CCCCCCCCCCl`, the Potency entry was “inactive”.

On to `CC(=O)OC(C)OC(=O)C(C)c1ccc(-c2ccccc2)c(F)c1` (stereo unspecified), for which the Potency result is “inactive”.

The next assay in a line: qHTS assay to identify small molecule antagonists of the constitutive androstane receptor (CAR) signaling pathway - cell viability counter screen (AID 1224837). Particulars: HepG2-CYP2B6-hCAR viability, CellTiter-Fluor, 23 h, co-treated with 50 nM CITCO; series mostly up to 92.4 µM. In a few lines:
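Counter screen run in HepG2-CYP2B6-hCAR cells: 4 hr settle, compound titration (15 concentrations) with 50 nM CITCO, 23 hr at 37 C/5% CO2, CellTiter-Fluor fluorescence.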
Regarding `O=C(NCCc1c[nH]c2ccccc12)c1cccnc1`, the Potency entry is “inactive”.

Take `O=C(OCC1(COC(=O)c2cccnc2)CCCC(COC(=O)c2cccnc2)(COC(=O)c2cccnc2)C1O)c1cccnc1`: the Potency entry is “inactive”.

On to `BrCc1cccc(Oc2ccccc2)c1`, for which the Potency entry is “inactive”.

As to `CCOc1cc([N+](=O)[O-])c(OCC)cc1N1CCOCC1`, the Potency entry was “inactive”.

With `Cc1ccccc1C(=O)Nc1ccc(C(=O)N2CCCC(N(C)C)c3ccccc32)cc1` (stereo unspecified), the Potency result is “inactive”.

Regarding `CCCCCCOc1ccccc1C(N)=O`, the Potency result was “inactive”.

In the case of `CC(C)=CCOC(=O)c1ccccc1`, the Potency result is “inactive”.

Turning to `CCOCCOC(=O)/C=C/c1ccc(OC)cc1`, the Potency entry was “inactive”.

As for `COCCOC(=O)C1=C(C)NC(C)=C(C(=O)OC(C)C)C1c1cccc([N+](=O)[O-])c1` (stereo unspecified), the Potency entry was “inactive”.

As for `Nc1ccc2cc(S(=O)(=O)O)cc(O)c2c1`, the Potency result is “inactive”.

Regarding `O=C(Nc1ccc(Cl)c(Cl)c1)C1CC1`, the Potency result is “inactive”.

For the compound `Nc1cccc(O)c1`, the Potency result is “inactive”.

As for `COc1cc(N)ccc1C`, the Potency result is “inactive”.

With `O=C(OCC(O)CO)c1ccccc1Nc1ccnc2c(C(F)(F)F)cccc12` (stereo unspecified), the Potency entry was “inactive”.

Take `C[C@@H]1O[C@@H](O[C@@H]2[C@@H](O)[C@H](OCCc3ccc(O)c(O)c3)O[C@H](CO[C@@H]3O[C@H](CO)[C@@H](O)[C@H](O)[C@H]3O)[C@H]2OC(=O)/C=C/c2ccc(O)c(O)c2)[C@H](O)[C@H](O)[C@H]1O`: the Potency entry is “inactive”.

For the compound `N[C@@H](CCC(=O)N[C@@H](CS)C(=O)NCC(=O)O)C(=O)O`, the activity change, negative = cytotoxicity was 7.5% [at 19 µM].

As to `CC(C)NCC(O)COc1cccc2[nH]ccc12` (stereo unspecified), the Potency result was “inactive”.

As to `O=P(O)(O)OP(=O)(O)O`, the Potency entry was “inactive”.

As for `CC(CN)CC(C)(C)CCN` (stereo unspecified), the Potency entry is “inactive”.

Take `O=C1c2cccc3c2[C@H](CCC3)CN1[C@@H]1CN2CCC1CC2`: the Potency result is “inactive”.

Consider `CCCCOC(=O)c1ccccc1`, for which the Potency entry is “inactive”.

Consider `CC(=O)Nc1cccc(C)c1`, for which the Potency result was “inactive”.

Regarding `CC(N)C(=O)OC(C)(C)Cc1ccc(Cl)cc1` (stereo unspecified), the Potency result is “inactive”.

For `CC1=C(C(=O)O)N2C(=O)[C@@H](NC(=O)[C@H](N)c3ccc(O)cc3)[C@H]2SC1`, the Potency entry is “inactive”.

Regarding `CC(COC(C)(C)C)OCCCO` (stereo unspecified), the Potency entry is “inactive”.

Consider `CC1(CO)CN(c2ccccc2)NC1=O` (stereo unspecified), for which the Potency result is “inactive”.

As for `OC[C@H](Cc1cccc(O)c1)[C@H](CO)Cc1cccc(O)c1`, the Potency entry was “inactive”.

Regarding `c1ccc2c(c1)ccc1c3ccccc3ccc21`, the Potency result is “inactive”.

As to `O=S(=O)(O)c1cc(O)c2ccc(Nc3ccccc3)cc2c1`, the Potency result is “inactive”.

On to `COc1ccc(-c2cc(=O)c3c(O)cc(O[C@@H]4O[C@H](CO[C@@H]5O[C@@H](C)[C@H](O)[C@@H](O)[C@H]5O)[C@@H](O)[C@H](O)[C@H]4O)cc3o2)cc1O`, for which the Potency entry was “inactive”.

Consider `CC(C)C(=O)OCCc1ccccc1`, for which the Potency result was “inactive”.

Take `C#CC(C)N(C)C(=O)Nc1ccc(Cl)cc1` (stereo unspecified): the Potency result was “inactive”.

`CCOC(=O)c1ccc(OC(=O)CCCCCN=C(N)N)cc1`: the Potency result was “inactive”.

With `Cc1ccc2ccc(Cl)cc2n1`, the Potency entry is “inactive”.

Turning to `CCCCCCCCCCl`, the Potency entry was “inactive”.

For the compound `CC(=O)OC(C)OC(=O)C(C)c1ccc(-c2ccccc2)c(F)c1` (stereo unspecified), the Potency result is “inactive”.
